Data on eleven compounds can be found in PubChem BioAssay.

SMILES strings stand for the structures. “And” between values parts separate entries of the source, which are not always exact repeats. Equal values may be shown once. Some structures have more than one record in an assay (separate samples or runs), and their calls can disagree. The source made the active and inactive calls.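 How the source made its calls, unless noted: active means binding below the plate cutoff, the plate median minus 3 SD, with a reading above zero; inconclusive means below the plate cutoff but reading exactly zero; inactive means the rest.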

Assay [1] can be described thus: AGP1-GFP expression modulators, hit retest, confirmation, cell-based, flow cytometry, S. cerevisiae, cherry picks (AID 2273;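 active means GFP response above 150% of the DMSO level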;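 further: median GFP channel fluorescence over the whole cell population gate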). The conditions noted are these: S. cerevisiae AGP1-GFP strain, 3 h, at 10 µM.
Assay [2] has as its target Integrin beta-1 (Homo sapiens) + Integrin alpha-4 (Homo sapiens) (UniProt P13612+P05556). The assay is described as follows: inhibition of HUTS-21 binding to VLA-4, pilot screen, VLA-4 allosteric modulator project, U937 cells, HUTS-21 mAb, flow cytometry, validation set (AID 2674;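 active means inhibition above 50%, about 3 SD of the validation set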;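 further: antibody binding induced by the VLA-4 ligand LDV present at three times its Kd; 0% = LDV ligand with antibody and no compound and 100% = antibody without LDV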). The conditions noted are these: HUTS-21 LIBS mAb binding, at 6.7 µM, stronger effect = higher value, binding induced by LDV ligand. A general note: Flow cytometry measures light scatter and fluorescence of single cells or particles in a stream.

A short description of assay [3]: superoxide lowering in aged yeast cells, pilot screen, validation compound set (AID 2706;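 active means superoxide response below 65% of plate, a cut near 3 SD across the whole screen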;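 further: yeast exposed to compound for one week at 30 degrees C before staining; 100% = mean of all compound wells on the same plate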). Conditions: S. cerevisiae aging, superoxide DHE fluorescence; at 10 µM; stronger effect = lower value.
For assay [4], the target named is Beta-adrenergic receptor kinase 1 (Homo sapiens) (UniProt P25098). The assay is described as follows: GRK2 binders displacing RNA aptamer, biochemical, validation, human GRK2, bead flow cytometry (AID 488806;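 active means aptamer binding inhibition above 30%, about 3 SD of noise from non-fluorescent compounds; inactive means inhibition at or below 30%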). The conditions noted are these: bead-bound GRK2, FAM-aptamer displacement, at 10 µM, stronger effect = higher value.
Sequence of Beta-adrenergic receptor kinase 1 (Homo sapiens) (P25098 whole entry, looked up): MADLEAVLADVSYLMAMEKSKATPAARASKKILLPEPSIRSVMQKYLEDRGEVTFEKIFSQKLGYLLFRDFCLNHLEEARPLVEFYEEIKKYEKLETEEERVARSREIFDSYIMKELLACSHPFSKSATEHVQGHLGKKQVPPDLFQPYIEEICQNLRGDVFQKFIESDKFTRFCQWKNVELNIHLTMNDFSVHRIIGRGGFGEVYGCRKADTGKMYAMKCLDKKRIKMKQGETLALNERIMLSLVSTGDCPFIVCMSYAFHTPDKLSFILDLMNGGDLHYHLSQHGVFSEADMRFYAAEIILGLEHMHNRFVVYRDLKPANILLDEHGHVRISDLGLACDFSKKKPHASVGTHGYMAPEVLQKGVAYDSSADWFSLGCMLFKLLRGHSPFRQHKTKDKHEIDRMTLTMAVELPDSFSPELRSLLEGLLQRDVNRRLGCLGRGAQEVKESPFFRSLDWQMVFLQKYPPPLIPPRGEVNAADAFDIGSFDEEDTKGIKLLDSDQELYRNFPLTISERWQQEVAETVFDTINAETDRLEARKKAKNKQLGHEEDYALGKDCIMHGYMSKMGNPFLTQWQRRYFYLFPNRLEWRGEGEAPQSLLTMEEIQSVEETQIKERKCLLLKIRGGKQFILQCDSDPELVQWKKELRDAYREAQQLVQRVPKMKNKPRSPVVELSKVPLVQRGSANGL
Assay [5] concerns the target Beta-2 adrenergic receptor (Homo sapiens) (UniProt P07550). Description: beta2AR agonists driving receptor internalization, pilot screen, cell-based, FAP fluorogen, flow cytometry, validation set (AID 504459;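 active means percent response above 42, roughly 3 SD of non-fluorescent test compounds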;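 further: agonist-driven loss of surface beta2AR via internalization measured by FAP dye flow cytometry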). The conditions noted are these: Am2.2-beta2AR cells, FAP surface receptor flow cytometry; at 10 µM; stronger effect = higher value.
Assay [6] has as its target AP-2 complex subunit beta (Homo sapiens) (UniProt P63010). Description: inhibitors of arrestin peptide binding to AP2, pilot screen, biochemical, validation set, GST-AP2 beads, flow cytometry (AID 504541;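 active means inhibition above 54%, about 3 SD of non-fluorescent compounds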;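 further: AP2 carries R879A mutation and is captured from E. coli lysate; bead-bound FITC arrestin peptide fluorescence measuring arrestin peptide binding to AP2; 0% = DMSO wells and 100% = excess unlabeled arrestin peptide control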). The conditions noted are these: FITC arrestin peptide, at 10 µM, stronger effect = higher value, AP2 beta2 appendage fragment, R879A mutant.
The nature of assay [7]: yeast V-ATPase proton transport modulators, S. cerevisiae, pHLuorin, HTS validation (AID 504600; in the data active means response above about 15%;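 further: plate controls were DMSO for no effect and reference compound for full effect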). Conditions: S. cerevisiae pHLuorin cytosolic pH, at 10 µM, stronger effect = higher value.
The subject of assay [8] is anti-desmoglein-3 scFv antibody binding to human DSG3. The assay is described as follows: inhibitors of anti-DSG3 scFv binding to DSG3, pilot screen, biochemical, validation compound set, bead-based, flow cytometry (AID 588368).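 Further: signal is the median channel fluorescence of bead-bound GFP antibody.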 Conditions: Protein G beads, DSG3-Fc, scFv-GFP binding, at 10 µM, stronger effect = lower value.
The nature of assay [9]: inhibitors of fungal efflux pumps CDR1, CDR2, MDR1, pilot screen, validation compound set, multiplex, phenotypic (AID 588506;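 active means efflux inhibition above 0.42, the validation set average plus 4 SD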;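 further: Nile Red retained in cells so higher fluorescence means more efflux inhibition; 0 = negative control wells and 1 = enniatin B 25 µM full block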). Conditions: S. cerevisiae pump-expressing triplex, Nile Red efflux flow cytometry; at 10 µM; stronger effect = higher value; the pumps come from Candida albicans.
Assay [10] addresses ATP-binding cassette sub-family B member 6 (Homo sapiens) (UniProt Q9NP58). Description: ABCB6 transporter inhibitors, pilot screen, K562-ABCB6 cells, flow cytometry, validation set (AID 588550;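 active means inhibition above the screen-wide mean plus 3 SD, about 51%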;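 further: 0% = DMSO wells and 100% = benzethonium chloride 70 µM positive control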). The conditions noted are these: K562-ABCB6 porphyrin accumulation, 1 h, at 10 µM, stronger effect = higher value.
Assay [11] in a line: promoters of myeloid differentiation in arrested cells, primary screen, cell-based, GFP/MAC1 double positive, flow cytometry, validation set (AID 588685;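 active means differentiation response of at least 50%, scaled between solvent and reference control, from cells with both markers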;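 further: compound exposure lasts four days before antibody staining and flow analysis; 0% = DMSO wells and 100% = 5 µM fulvestrant positive control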). Conditions: ER-HoxA9 marrow cells, stronger effect = higher value, normalized: vehicle 0, fulvestrant 100.

One may read the inhibition as the change of the read-out against control, counted positive when it falls.

Sequence of AP-2 complex subunit beta (Homo sapiens) (P63010 whole entry, looked up, the tested form may be a part, one chain of several): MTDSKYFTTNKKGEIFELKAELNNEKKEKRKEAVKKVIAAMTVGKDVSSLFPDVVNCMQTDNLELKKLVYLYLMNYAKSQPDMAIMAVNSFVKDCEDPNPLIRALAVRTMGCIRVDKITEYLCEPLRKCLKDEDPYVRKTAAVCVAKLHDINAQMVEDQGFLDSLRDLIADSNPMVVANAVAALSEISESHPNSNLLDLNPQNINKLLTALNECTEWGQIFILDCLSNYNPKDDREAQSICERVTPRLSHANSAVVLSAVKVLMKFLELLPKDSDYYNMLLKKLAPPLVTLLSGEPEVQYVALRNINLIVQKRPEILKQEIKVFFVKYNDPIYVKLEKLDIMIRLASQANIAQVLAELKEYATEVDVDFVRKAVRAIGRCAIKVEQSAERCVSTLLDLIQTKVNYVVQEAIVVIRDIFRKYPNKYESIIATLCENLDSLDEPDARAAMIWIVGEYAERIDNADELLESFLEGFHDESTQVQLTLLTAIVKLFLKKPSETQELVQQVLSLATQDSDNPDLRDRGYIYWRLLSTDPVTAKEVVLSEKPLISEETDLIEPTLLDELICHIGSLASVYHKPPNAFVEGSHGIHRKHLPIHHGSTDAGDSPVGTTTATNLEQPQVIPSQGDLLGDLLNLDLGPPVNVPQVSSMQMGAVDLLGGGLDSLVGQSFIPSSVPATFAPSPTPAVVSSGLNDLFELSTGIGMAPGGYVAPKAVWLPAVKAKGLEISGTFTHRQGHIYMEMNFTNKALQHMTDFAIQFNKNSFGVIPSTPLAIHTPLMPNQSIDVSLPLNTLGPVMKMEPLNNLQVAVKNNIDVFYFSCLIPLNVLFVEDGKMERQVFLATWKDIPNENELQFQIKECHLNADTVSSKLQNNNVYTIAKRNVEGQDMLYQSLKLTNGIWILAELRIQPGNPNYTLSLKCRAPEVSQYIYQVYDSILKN
Sequence of Beta-2 adrenergic receptor (Homo sapiens) (P07550 whole entry, looked up): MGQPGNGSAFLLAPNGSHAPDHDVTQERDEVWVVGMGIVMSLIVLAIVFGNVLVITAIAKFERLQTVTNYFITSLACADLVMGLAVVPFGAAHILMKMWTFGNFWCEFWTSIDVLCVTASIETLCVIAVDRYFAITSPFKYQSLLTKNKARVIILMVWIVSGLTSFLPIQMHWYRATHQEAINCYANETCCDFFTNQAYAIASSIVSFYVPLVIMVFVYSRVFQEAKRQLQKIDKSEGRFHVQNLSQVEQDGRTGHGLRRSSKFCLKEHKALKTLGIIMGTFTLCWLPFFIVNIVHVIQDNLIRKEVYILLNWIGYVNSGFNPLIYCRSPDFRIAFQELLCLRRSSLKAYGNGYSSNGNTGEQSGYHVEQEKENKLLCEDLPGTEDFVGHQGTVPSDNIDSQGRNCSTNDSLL
Sequence of Integrin beta-1 (Homo sapiens) + Integrin alpha-4 (Homo sapiens) (P05556 whole entry, looked up): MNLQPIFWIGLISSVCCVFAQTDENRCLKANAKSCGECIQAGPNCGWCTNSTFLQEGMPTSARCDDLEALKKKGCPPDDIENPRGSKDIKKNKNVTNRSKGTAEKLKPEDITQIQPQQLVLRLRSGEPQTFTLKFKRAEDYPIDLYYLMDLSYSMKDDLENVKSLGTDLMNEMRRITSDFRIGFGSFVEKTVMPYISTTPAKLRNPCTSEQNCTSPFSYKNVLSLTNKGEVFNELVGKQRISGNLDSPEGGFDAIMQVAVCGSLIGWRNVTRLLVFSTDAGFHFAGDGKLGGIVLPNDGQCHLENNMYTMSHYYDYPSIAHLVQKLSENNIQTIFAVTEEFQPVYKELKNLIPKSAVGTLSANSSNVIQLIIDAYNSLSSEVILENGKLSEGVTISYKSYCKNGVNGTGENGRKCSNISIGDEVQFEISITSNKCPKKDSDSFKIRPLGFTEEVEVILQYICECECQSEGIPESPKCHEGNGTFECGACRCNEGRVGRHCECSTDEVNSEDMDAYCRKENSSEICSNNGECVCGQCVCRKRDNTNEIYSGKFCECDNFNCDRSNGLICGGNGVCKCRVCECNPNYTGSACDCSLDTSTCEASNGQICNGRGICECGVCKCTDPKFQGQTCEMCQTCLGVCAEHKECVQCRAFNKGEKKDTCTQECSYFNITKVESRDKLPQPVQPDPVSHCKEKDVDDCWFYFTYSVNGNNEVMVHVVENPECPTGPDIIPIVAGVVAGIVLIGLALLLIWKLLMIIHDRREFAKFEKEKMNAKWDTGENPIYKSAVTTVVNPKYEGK
Sequence of Integrin beta-1 (Homo sapiens) + Integrin alpha-4 (Homo sapiens) (P13612 whole entry, looked up): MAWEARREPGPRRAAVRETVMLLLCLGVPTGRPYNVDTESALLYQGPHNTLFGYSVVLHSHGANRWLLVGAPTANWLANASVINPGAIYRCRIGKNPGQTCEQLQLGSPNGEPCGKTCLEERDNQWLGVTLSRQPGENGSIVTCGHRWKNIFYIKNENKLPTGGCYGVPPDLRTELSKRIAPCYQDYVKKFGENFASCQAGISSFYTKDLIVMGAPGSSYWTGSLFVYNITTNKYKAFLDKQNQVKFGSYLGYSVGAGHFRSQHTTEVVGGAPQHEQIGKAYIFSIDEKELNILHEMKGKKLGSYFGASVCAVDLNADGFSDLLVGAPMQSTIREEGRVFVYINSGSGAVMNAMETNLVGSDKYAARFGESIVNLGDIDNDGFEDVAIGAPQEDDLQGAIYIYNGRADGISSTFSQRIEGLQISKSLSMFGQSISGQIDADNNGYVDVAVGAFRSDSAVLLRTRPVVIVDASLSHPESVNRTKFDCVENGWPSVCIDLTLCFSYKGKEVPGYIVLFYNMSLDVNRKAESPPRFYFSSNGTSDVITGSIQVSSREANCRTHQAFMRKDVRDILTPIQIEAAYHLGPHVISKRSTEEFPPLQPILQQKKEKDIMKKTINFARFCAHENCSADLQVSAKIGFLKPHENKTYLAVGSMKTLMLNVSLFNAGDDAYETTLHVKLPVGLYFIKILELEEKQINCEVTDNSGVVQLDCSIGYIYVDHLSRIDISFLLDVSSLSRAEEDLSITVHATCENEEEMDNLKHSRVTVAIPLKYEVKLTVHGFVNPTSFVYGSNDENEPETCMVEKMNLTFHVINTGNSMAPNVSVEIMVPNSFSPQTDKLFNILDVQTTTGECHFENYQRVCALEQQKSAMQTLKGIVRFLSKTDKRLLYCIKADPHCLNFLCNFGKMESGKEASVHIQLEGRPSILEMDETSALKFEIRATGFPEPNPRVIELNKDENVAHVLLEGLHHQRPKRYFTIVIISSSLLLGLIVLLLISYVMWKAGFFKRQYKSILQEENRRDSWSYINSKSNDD
Sequence of ATP-binding cassette sub-family B member 6 (Homo sapiens) (Q9NP58 whole entry, looked up): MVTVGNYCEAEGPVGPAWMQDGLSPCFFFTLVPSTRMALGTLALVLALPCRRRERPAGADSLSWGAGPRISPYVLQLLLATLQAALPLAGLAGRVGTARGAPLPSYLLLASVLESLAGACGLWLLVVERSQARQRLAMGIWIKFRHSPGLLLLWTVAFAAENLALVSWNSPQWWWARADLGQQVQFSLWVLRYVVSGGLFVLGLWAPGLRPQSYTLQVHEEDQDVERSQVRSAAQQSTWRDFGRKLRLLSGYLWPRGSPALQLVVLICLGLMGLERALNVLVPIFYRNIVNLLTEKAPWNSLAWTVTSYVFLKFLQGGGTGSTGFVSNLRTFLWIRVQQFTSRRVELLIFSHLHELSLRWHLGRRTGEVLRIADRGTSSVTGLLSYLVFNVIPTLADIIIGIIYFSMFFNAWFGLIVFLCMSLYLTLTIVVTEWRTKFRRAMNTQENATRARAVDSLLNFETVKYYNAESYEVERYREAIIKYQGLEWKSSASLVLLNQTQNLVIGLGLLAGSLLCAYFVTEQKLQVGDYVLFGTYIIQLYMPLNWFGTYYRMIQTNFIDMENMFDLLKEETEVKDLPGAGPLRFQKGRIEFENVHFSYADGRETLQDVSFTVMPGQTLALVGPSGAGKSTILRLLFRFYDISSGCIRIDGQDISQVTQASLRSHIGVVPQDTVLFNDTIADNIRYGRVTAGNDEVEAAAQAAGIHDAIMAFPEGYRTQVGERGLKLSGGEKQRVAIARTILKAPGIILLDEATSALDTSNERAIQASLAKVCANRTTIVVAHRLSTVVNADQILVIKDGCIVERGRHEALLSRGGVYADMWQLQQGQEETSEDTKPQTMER

For the compound `COc1ccc(-c2[nH]ncc2CN(CCO)Cc2cccs2)c(F)c1`, the GFP response, % of DMSO in assay [1] was 97.2% (inactive). Besides, the inhibition in [2] is 5.61% (inactive); in assay [6], 53.1% (inactive); in [10] it was -5% (inactive). Also, the superoxide response (% of plate) in [3] is 92.5% (inactive). Also, the aptamer binding inhibition in [4] is 5% (inactive). Further, the values for the response in assay [5] and in assay [7] were -21% (inactive) and -4.99% (inactive), respectively. In [8], the binding (% of control) is 99.8% (inactive). In assay [9], the efflux inhibition (fraction of control) is 0.08 (inactive). Besides, the differentiation response in assay [11] was -0.18% (inactive).
`O=c1cc(-c2ccccc2)oc2cc(OCc3ccccc3)cc(O)c12`: the GFP response, % of DMSO in [1] is 98.9% (inactive). In addition, the inhibition was -16.8% (inactive) in assay [2], 30.1% (inactive) in [6] and 0% (inactive) in [10]. Further, the superoxide response (% of plate) in assay [3] was 88.6% (inactive). For the same compound, the aptamer binding inhibition in assay [4] is 0% (inactive). Further, the response in assay [5] is -12.6% (inactive); in [7], -0.61% (inactive). In assay [8], the binding (% of control) was 100% (inactive). Besides, the efflux inhibition (fraction of control) in assay [9] is 0.59 (active). For the same compound, the differentiation response in assay [11] is 5.73% (inactive).
As for `O=c1cnn([C@@H]2O[C@H](CO)[C@@H](O)[C@H]2O)c(=O)[nH]1`, in [1], the GFP response, % of DMSO was 89.9% (inactive). In addition, the inhibition in assay [2] is 13.4% (inactive); in assay [6], -3.47% (inactive); in assay [10], 0% (inactive). The superoxide response (% of plate) in assay [3] was 124% (inactive). The aptamer binding inhibition in [4] was 1% (inactive). The response was -10.1% (inactive) in [5] and -1.24% (inactive) in assay [7]. Besides, in assay [8], the binding (% of control) was 107% (inactive). For the same compound, the efflux inhibition (fraction of control) in assay [9] was -0.04 (inactive). Also, in assay [11], the differentiation response is 1.91% (inactive).
Take `O=[N+]([O-])c1ccc(O)c2ncccc12`: the GFP response, % of DMSO in [1] was 128% (inactive). The inhibition is -1.12% (inactive) in assay [2], -6.92% (inactive) in [6] and 1% (inactive) in assay [10]. Also, in assay [3], the superoxide response (% of plate) was 56.6% (active). Moreover, the aptamer binding inhibition in assay [4] was 0% (inactive). Further, the response was -20% (inactive) in assay [5] and 65.3% (active) in assay [7]. In assay [8], the binding (% of control) was 83.2% (inactive). Besides, the efflux inhibition (fraction of control) in [9] is -0.13 (inactive). The differentiation response in assay [11] was -3.02% (inactive).
Turning to `O=[N+]([O-])c1cccc2cn[nH]c12`, the GFP response, % of DMSO in [1] was 105% (inactive). Besides, the inhibition in assay [2] is -13.9% (inactive); in assay [6], 49.7% (inactive); in [10], 0% (inactive). Further, the superoxide response (% of plate) in [3] was 117% (inactive). Moreover, the aptamer binding inhibition in assay [4] is 0% (inactive). The response was -10.1% (inactive) in assay [5] and -6.22% (inactive) in assay [7]. Further, the binding (% of control) in assay [8] was 93.6% (inactive). Moreover, the efflux inhibition (fraction of control) in assay [9] was 0.3 (inactive). For the same compound, the differentiation response in assay [11] was 3.28% (inactive).
With `CN(C)CCN(Cc1ccccc1)c1ccccn1`, the GFP response, % of DMSO in assay [1] was 103% (inactive). In addition, the figures for the inhibition in [2], in [6] and in [10] were -6.15% (inactive), 49.6% (inactive) and 113% (active), respectively. Further, in [3], the superoxide response (% of plate) is 95.6% (inactive). For the same compound, in assay [4], the aptamer binding inhibition is 1% (inactive). Also, the values for the response in assay [5] and in assay [7] were 1.51% (inactive) and -5.5% (inactive), respectively. In addition, in assay [8], the binding (% of control) was 103% (inactive). Besides, in assay [9], the efflux inhibition (fraction of control) is 0.48 (active). Further, in [11], the differentiation response is -1.64% (inactive).
`CN(C)CCCN1c2ccccc2Sc2ccc(Cl)cc21`: in assay [1], the GFP response, % of DMSO was 94.3% (inactive). Also, the inhibition in assay [2] is 7.43% (inactive) and 1.61% (inactive); in assay [6], -3.39% (inactive) and -5.93% (inactive); in [10] it was 10% (inactive) and 13% (inactive). For the same compound, the superoxide response (% of plate) in assay [3] is 98.3% (inactive) and 93.3% (inactive). In [4], the aptamer binding inhibition was -6% (inactive) and -20% (inactive). In addition, the response in assay [5] is 17.4% (inactive) and 15.9% (inactive); in assay [7], 10.8% (inactive) and 0.91% (inactive). For the same compound, the binding (% of control) in [8] is 107% (inactive) and 114% (inactive). In addition, the efflux inhibition (fraction of control) in [9] was -0.17 (inactive) and 0.55 (active). Also, the differentiation response in assay [11] was -7.37% (inactive) and 5.73% (inactive).
As to `C[C@]12CCC(=O)C=C1[C@H](O)C[C@@H]1[C@@H]2[C@@H](O)C[C@@]2(C)[C@H]1CC[C@]2(O)C(=O)CO`, the GFP response, % of DMSO in assay [1] is 98.9% (inactive). Also, the inhibition was -10.5% (inactive) in assay [2], -21.5% (inactive) in [6] and 3% (inactive) in assay [10]. The superoxide response (% of plate) in assay [3] is 98.9% (inactive). Besides, the aptamer binding inhibition in [4] is 2% (inactive). Moreover, the response in assay [5] was 6.38% (inactive); in assay [7], 1.8% (inactive). For the same compound, the binding (% of control) in assay [8] is 104% (inactive). Also, the efflux inhibition (fraction of control) in assay [9] was -0.05 (inactive). In assay [11], the differentiation response was 5.67% (inactive).
In the case of `O=C1ON=C(c2ccc(Cl)cc2)/C1=C/c1ccc(O)cc1`, in [1], the GFP response, % of DMSO is 95.4% (inactive). Besides, the values for the inhibition in assay [2], in assay [6] and in [10] were 14.6% (inactive), -8.88% (inactive) and 2% (inactive), respectively. Moreover, in [3], the superoxide response (% of plate) was 93.4% (inactive). For the same compound, in assay [4], the aptamer binding inhibition was 4% (inactive). Moreover, the results for the response in assay [5] and in [7] were 33.5% (inactive) and -1.63% (inactive), respectively. Moreover, in assay [8], the binding (% of control) was 101% (inactive). For the same compound, the efflux inhibition (fraction of control) in assay [9] was -0.06 (inactive). Moreover, the differentiation response in assay [11] is -8.8% (inactive).
Consider `COc1cc2c(cc1OC)C(c1ccccc1)=NCC2`, for which, in assay [1], the GFP response, % of DMSO is 98.3% (inactive). The inhibition was 2.58% (inactive) in [2], 6.17% (inactive) in [6] and 6% (inactive) in assay [10]. In addition, in assay [3], the superoxide response (% of plate) was 93.7% (inactive). Further, in [4], the aptamer binding inhibition was 3% (inactive). For the same compound, the values for the response in assay [5] and in assay [7] were 2.38% (inactive) and -0.17% (inactive), respectively. The binding (% of control) in [8] was 99% (inactive). Moreover, the efflux inhibition (fraction of control) in assay [9] is 0.34 (inactive). Further, in [11], the differentiation response is 1.64% (inactive).
Take `C[C@]12CCC(=O)C=C1CC[C@@H]1[C@@H]2[C@@H](O)C[C@@]2(C)[C@H]1CC[C@]2(O)C(=O)CO`: the GFP response, % of DMSO in assay [1] was 99.2% (inactive). For the same compound, the inhibition is 10.9% (inactive) in assay [2], 29.5% (inactive) in assay [6] and 3% (inactive) in [10]. The superoxide response (% of plate) in assay [3] was 99.2% (inactive). Moreover, the aptamer binding inhibition in [4] is -2% (inactive). Further, the response in [7] was -1.08% (inactive). The binding (% of control) in [8] was 95.4% (inactive). Besides, in assay [11], the differentiation response was -18% (inactive).
